# High-throughput results as filed in PubChem.
# An excerpt weighted towards active compounds, which were near 19% of everything screened.
# KB-V1 cytotox – KB-V1 MDR subline cytotoxicity | KB-V1 MDR cells viability, CellTiter-Glo, 72 h | Potency, µM (titrated, usually from 46.1 µM), usual class: cytotoxic | actives 3.4% (n = 400,000); note: nearly all actives have a fitted effect of over 60% in size
#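 Drug-selected KB-V1 cells, grown in DMEM lacking phenol red with 10% FBS, receive compound titrations; after three days at 37 degrees C, surviving cell ATP is quantified by CellTiter-Glo luminescence and responses normalized and curve-fitted.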
# HT1080 IDH1KD tx – toxicity to HT-1080 IDH1 knockdown cells (counter line). HT-1080 IDH1 knockdown viability, ATP luminescence, 48 h. Potency, µM (series often up to 46.1 µM), usual class: cytotoxic. actives 2% (n = 360,000). AID 686971
#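 In this qHTS, HT-1080 cells depleted of IDH1 are exposed for 48 h at 37 °C to compound titrations. Toxicity is scored from CellTiter-Glo luminescence, with DMSO as full viability and medium alone as none.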
# KB-3-1 cytotox – kills parental KB-3-1 adenocarcinoma cells; KB-3-1 viability, CellTiter-Glo ATP luminescence, 72 h; Potency, µM (doses to about 46.1 µM), usual class: cytotoxic; actives 1.4% (n = 400,000); note: nearly all actives have a fitted effect of over 60% in size
#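 Cytotoxicity measured as CellTiter-Glo luminescence after 72 h at 37 C. Compound titrations were pinned onto drug-naive KB-3-1 parental adenocarcinoma cells grown in DMEM with 10% FBS, and normalized data fitted to concentration-response curves.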
# DT40 TDP1 no CPT – qHTS for Inhibitors of human tyrosyl-DNA phosphodiesterase 1 (TDP1): qHTS in cells in absence of CPT. DT40 Tdp1-/- hTDP1 cells, no CPT, ATP luminescence, 48 h. Potency, µM (series often up to 46.2 µM), usual class: inhibitors. actives 15% (n = 420,000). AID 686978, 2013; note: nearly all actives have a fitted effect of over 55% in size
#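 Seeded 400 DT40-hTDP1 cells/well (vehicle DMSO, no 20 nM CPT); pinned compounds; ≥48 hr at 37 °C; CellTiter-Glo luminescence as viability measure.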
# HT1080-NT tox – kills 2HG-producing HT-1080-NT fibrosarcoma cells | HT-1080-NT fibrosarcoma viability, CellTiter-Glo ATP luminescence, 48 h | Potency, µM (highest dose often 46.1 µM), most hits filed as cytotoxic | actives 1.6% (n = 360,000);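 note: NT is the 2HG producing partner of a matched IDH1 knockdown line; nearly all actives have a fitted effect of over 55% in size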
#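 A 48-hour cytotoxicity screen used HT-1080-NT cells plated 2 hours before compound delivery. ATP-based CellTiter-Glo luminescence measured viability, normalized to DMSO and no-cell controls.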
# DT40 TDP1 CPT – growth inhibition of DT40 Tdp1-/-;hTDP1 cells with camptothecin (screen for TDP1 inhibitors); actives 12% (n = 420,000); chicken DT40 Tdp1-/-;hTDP1 cells + 20 nM CPT, ATP luminescence, 48 h; AID 686979; Potency, µM (highest dose often 46.2 µM), most hits filed as inhibitors; note: nearly all actives have a fitted effect of over 55% in size
#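 Chicken DT40 Tdp1-/- cells stably complemented with human TDP1 were seeded at 400 cells/well in medium containing 20 nM camptothecin, exposed to pin-transferred compounds, and grown at 37 °C for at least 48 hr. Viability was read as ATP luminescence.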
# A number is an active result; . = inactive; ? = inconclusive; / = not tested or not shown; ! = repeats disagree; [ ] = dose if it differs, or a comment. Calls come from the whole dose curve; as a rule, active = well fitted curve in the direction sought with a large enough effect; inconclusive = small, poorly fitted or top-dose-only effect, or another doubt; inactive = no such curve, though single readings can be large; an effect the other way counts as inactive or inconclusive.
SMILES,KB-V1 cytotox,HT1080 IDH1KD tx,KB-3-1 cytotox,DT40 TDP1 no CPT,HT1080-NT tox,DT40 TDP1 CPT
CCOC(=O)c1ccc(NC(=S)N(CCN2CCCCCC2)Cc2cccs2)cc1,.,.,.,15µM,.,?
CCCn1c(SCc2ccc(Cl)cc2)nc2c1c(=O)[nH]c(=O)n2C,?,?,?,16.4µM,.,?
CN=C1S/C(=C\c2ccc(O)c(OC)c2)C(=O)N1C,.,.,.,.,.,.
Cc1sc(NC(=O)c2ccco2)c(CN2CCN(Cc3ccccc3)CC2)c1C,?,?,?,11.6µM,.,11.6µM
Cc1cc(-c2ccccc2)cc(-c2ccccc2)[n+]1C,.,.,?,8.2µM,.,10µM
COc1cccc(O)c1CN1CCC2(CC1)c1ccccc1[C@@H](NC(=O)c1ccsc1)[C@@H]2OC,/,/,/,?,/,.[9.04 µM]
CCOC(=O)c1nn(-c2ccccc2Cl)c(=O)cc1OCC(=O)Nc1cccc(OC)c1,.,.,.,.,.,.
O=C(NCc1ccc(F)cc1)c1ccc(Nc2nc3ccccc3n3nnnc23)cc1,.,/,.,15µM,/,21µM
CCOc1ccc(NC(=O)COc2cccc3cccnc23)cc1S(=O)(=O)N1CCCC1,20.6µM,?,?,14.6µM,.,?
O=C(NCCCn1ccnc1)c1cccc(Br)c1,.,.,.,.,.,.
COc1ccc(NC(=O)c2cc(-c3ccncc3)nc3ccc(Br)cc23)cc1OC,.,.,?,21µM,.,?
CS(=O)(=O)N1CCN(c2ccc([N+](=O)[O-])c3cccnc23)CC1,.,.,.,.,.,.
CCCCn1nnnc1C(c1cc2ccccc2o1)N1CCCC1 (centres undefined),?,.,.,.,.,?
CCc1ccc(NC(=O)C2CCCN(S(C)(=O)=O)C2)cc1 (centres undefined),.,.,.,?,.,?
Cc1cccc(NC(=O)CN2CCN(CC(=O)Nc3ccc(-c4ccccc4)cc3)CC2)c1C,.,.,.,?,.,?
O=C(Cn1c(=O)c(C(F)(F)F)nc2ccccc21)Nc1cccc(Br)c1,.,/,.,.,/,.
O=C(Nc1ccc(Cl)cc1)Nc1csc([N+](=O)[O-])c1,?,10µM,.,9.2µM,13µM,18µM
CCCCCNC(=O)C(c1cccc2ccccc12)n1c(=O)c(-c2cc3ccccc3[nH]2)nc2ccccc21 (centres undefined),.,.,.,?,.,?
CC(C)NC(=O)C1(C)Cc2c(-c3cccc(C(F)(F)F)c3)ccnc2O1 (centres undefined),.,.,.,11.6µM,.,18.4µM
CC(C)c1ccc([C@@H]2O[C@H](CCc3ccccc3)Cc3[nH][nH]c(=O)c32)cc1,.,.,.,?,.,.
O=C(Cc1ccc(F)cc1)Nc1ccc(S(=O)(=O)N2CCCC2)cc1,.,.,.,?,.,.
COc1ccc(-c2noc(COc3cc(C)c(Br)c(C)c3)n2)cc1OC,.,/,.,.,/,.
COc1ccc(-c2ccc(SCc3ccccn3)nn2)cc1OC,?,.,.,?,.,13µM
Cc1csc2nc(-c3ccc(NS(=O)(=O)c4cccc(F)c4)cc3)cn12,.,/,.,16µM,/,?
CC(C)(C)OC(=O)N1CCC(c2c(C(=O)NCCc3ccsc3)cnn2-c2ccccc2Cl)CC1,.,/,.,?,/,?
SMILES,KB-V1 cytotox,HT1080 IDH1KD tx,KB-3-1 cytotox,DT40 TDP1 no CPT,HT1080-NT tox,DT40 TDP1 CPT
CCS(=O)(=O)N1CCc2cc(C(=O)Nc3cccc(NC(C)=O)c3)ccc21,.,/,.,?,/,?
CCCn1c2c(c(O)c(C(=O)Nc3ccccc3)c1=O)CCCC2,14.6µM,.,.,.,.,.
C=C1C(=O)C=C2CN(C(=O)c3ccccc3)[C@@](Cc3ccc(F)cc3)(C(=O)OC)[C@@H]12,4.61µM,5.8µM,5.17µM,0.0517µM,11.6µM,0.164µM
Cc1cc(C)c2c(C)nn(-c3ccccc3)c2n1,.,.,.,.,.,.
COc1ccc(N2CCN(CCCn3c(=S)[nH]c4ccccc4c3=O)CC2)cc1,.,?,.,?,.,?
COc1cc2c(cc1NC(=O)COc1cc(C)ccc1C)oc1ccccc12,/,/,/,.,/,.
CCC1CCCCN1C(=O)CSc1nc2c([nH]c3ccccc32)c(=O)n1C (centres undefined),23µM,.,.,21µM,.,18µM
CC(=O)N1C=CN(C(C)=O)C(c2cn(C)c3ccccc23)C1c1cn(C)c2ccccc12 (centres undefined),23.1µM,.[9.24 µM],?,?,.,?
COc1ccccc1CNC(=O)CN1C(=O)c2cccnc2Oc2ccccc21,/,/,/,.,/,.
CCOC(=O)CCc1ccc(NC(=O)/C=C/c2ccc([N+](=O)[O-])o2)cc1,?,2.9µM,?,3.3µM,8.2µM,1.8µM
CN1CCCC1CCNC1C2CC3CC(C2)CC1C3 (centres undefined),.,.,.,16µM,?,8.2µM
COc1ccc(/C=C/c2c(-c3ccc(OC)cc3)oc3ccc(-c4ccc(OC)cc4)cc23)cc1,.,.,.,.,.,.
O=C(NCc1cccnc1)c1cnn(-c2ncc3c(n2)-c2ccccc2CCC3)c1C1CC1,/,/,/,?,/,.[9.04 µM]
FC(F)(F)c1cccc(NC(=S)NC2CCCC2)c1,?,.,18µM,?,.,?
O=C(c1cccs1)N1C[C@H](O)[C@@H](n2cc(-c3ccc(F)cc3)nn2)C[C@@H]1c1ccccc1,.,.,.,.,.,.
Cc1cc(C)n(CCC(=O)N/N=C/c2ccc(O)cc2O)n1,.,?,.,23µM,.,?
Cc1cccc(C)c1OCC(=O)OC/C(O)=C(\C#N)c1nc2ccccc2[nH]1,.,.,.,21µM,.,?
Cc1c2c(=O)n(-c3nc4ccccc4s3)nc-2cc(O)n1Cc1ccccc1,?,.,.,15µM,.,21µM
CCn1cc(CN2CCc3c([nH]c4ccccc34)C2c2cccc(O)c2)c(C)n1 (centres undefined),.,?,.,?,.,.
CCn1c(O)c(/C=N/N=C/c2ccccc2)c2ccc(C3=NNC(=O)CC3)cc21,?,?,?,18µM,.,?
Oc1c(Cl)cc(Cl)cc1/C=N/c1nccs1,.,.,.,?,.,26µM
Oc1ccccc1N=Cc1sc2ccccc2c1Cl,.,.,.,18µM,.,?
CN(C)c1ccc(N=Nc2ccccc2C(=O)OCC(=O)N2CCCCCC2)cc1,3.3µM,.,?,?,.,?
O=C(CCN1Cc2ccccc2OC(c2ccccc2F)C1)N1CCC(N2CCCC(O)C2)CC1 (centres undefined),/,/,/,.,/,.[9.04 µM]
